Screens deposited in PubChem BioAssay by National Center for Advancing Translational Sciences (NCATS).
HT1080-NT tox = kills 2HG-producing HT-1080-NT fibrosarcoma cells | 1.6% of 360,000 active | HT-1080-NT fibrosarcoma viability, CellTiter-Glo ATP luminescence, 48 h | Potency, µM (top dose mostly 46.1 µM), usual class: cytotoxic;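 also: NT is the 2HG producing partner of a matched IDH1 knockdown line; nearly all actives have a fitted effect of over 55% in size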
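Viability by CellTiter-Glo luminescence after 48 h compound exposure at 37C of HT-1080-NT cells (750/well, RPMI, 5% FBS). % activity scaled between DMSO wells and medium-only wells, then curve-fitted and categorized by curve class.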
DT40 TDP1 CPT = DT40-hTDP1 cell growth loss with CPT; chicken DT40 Tdp1-/-;hTDP1 cells + 20 nM CPT, ATP luminescence, 48 h; Potency, µM (highest dose often 46.2 µM), most hits filed as inhibitors; 12% of 420,000 active; AID 686979; also: nearly all actives have a fitted effect of over 55% in size
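Chicken DT40 Tdp1-/- cells complemented with human TDP1, 400 cells/well, exposed to compounds plus 20 nM camptothecin for at least 48 h at 37 C; viability read as ATP content by CellTiter-Glo luminescence.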
TGFb inhibitor = inhibitors of TGF-b signaling; HepG2 CAGA-GFP TGF-b/SMAD3 reporter, GFP fluorescence, 18 h; TGF-beta stimulated, 500 pg/mL final; Potency, µM (highest dose often 46.1 µM), hits mostly inhibitors; 1.2% of 410,000 active; also: nearly all actives have a fitted effect of over 65% in size
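HEPG2 CAGA-GFP cells (1000/well, DMEM with 1% FBS) were pre-incubated 2 h at 37 degrees C, given compound by pin tool, then stimulated with TGF-beta at 500 pg/mL final for 18 h before per-cell GFP fluorescence imaging.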
DT40 TDP1 no CPT = qHTS for Inhibitors of human tyrosyl-DNA phosphodiesterase 1 (TDP1): qHTS in cells in absence of CPT. DT40 Tdp1-/- hTDP1 cells, no CPT, ATP luminescence, 48 h. Potency, µM (top dose mostly 46.2 µM), usual class: inhibitors. 15% of 420,000 active; also: nearly all actives have a fitted effect of over 55% in size
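Compound effects on proliferation are scored in DT40 Tdp1-/-;hTDP1 cells in the absence of CPT. ATP levels (CellTiter-Glo luminescence) are recorded after a ≥48 hr, 37 °C incubation.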
HepG2 viability = counter-screen for TGF-b inhibitors: cytotoxicity in HepG2 cells; 0.76% of 410,000 active; Potency, µM (highest dose often 46.1 µM), hits mostly cytotoxic; HepG2 CAGA-GFP viability, ATP luminescence, 18 h
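CellTiter-Glo luminescence gave cytotoxicity after 18 hours at 37 degrees C. The cells were HepG2 CAGA-GFP in 1% FBS DMEM, stimulated with 500 pg/mL TGF-beta after compound addition. %Activity was normalised to no-cell wells (complete cell-killing) and DMSO (no toxicity), and curves were fitted and classified.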
HT1080 IDH1KD tx = kills HT-1080 cells with IDH1 knockdown | Potency, µM (titrated, usually from 46.1 µM), hits mostly cytotoxic | HT-1080 IDH1 knockdown viability, ATP luminescence, 48 h | AID 686971 | 2% of 360,000 active
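Viability of IDH1-knockdown HT-1080 fibrosarcoma cells was assessed by CellTiter-Glo after 48 h at 37 °C with titrated compound; concentration-effect curves were classified by fit quality and response size.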
Of the large screens only hits and unclear results are named; the others gave an inactive call. Hits are enriched below; roughly 17% of the tested compounds scored in any of these assays. Calls follow the shape of the dose curve; as a rule, active = well fitted curve in the direction sought with a large enough effect; inconclusive = small, poorly fitted or top-dose-only effect, or another doubt; inactive = no such curve, though single readings can be large; an effect the other way counts as inactive or inconclusive.

CCN(C)c1ccc(/C=N\n2nnnc2N)cc1	HT1080-NT tox inconclusive, DT40 TDP1 CPT 7.3µM, DT40 TDP1 no CPT 5.8µM, HT1080 IDH1KD tx 5.2µM
N#Cc1ccccc1COc1cccc2c1CCCC2O (centres undefined)	DT40 TDP1 CPT inconclusive, DT40 TDP1 no CPT 15µM
COc1ccc(N2CCN(C(=O)CSc3nc4ccccc4nc3Cc3ccc(Cl)cc3)CC2)cc1	DT40 TDP1 CPT 20.6µM, DT40 TDP1 no CPT inconclusive (no result: HT1080-NT tox, HT1080 IDH1KD tx)
Clc1ccc(N2CCN(c3ccnc(Cl)n3)CC2)cc1	HT1080-NT tox inconclusive, DT40 TDP1 no CPT inconclusive
O=C(NC1CCCCC1)C1CCCN(S(=O)(=O)c2ccc(F)cc2)C1 (centres undefined)	DT40 TDP1 no CPT inconclusive
COC(=O)CCCC1=CC2=C(c3ccccc3)C(=O)C(C)(OC(=O)C3CCCC3)C(=O)C2=CN1Cc1ccc2c(c1)OCO2 (centres undefined)	DT40 TDP1 CPT 23µM, DT40 TDP1 no CPT inconclusive
O=C(NCc1cccs1)C(=O)NCC(c1ccco1)N1CCN(c2ccc(F)cc2)CC1 (centres undefined)	DT40 TDP1 CPT inconclusive, DT40 TDP1 no CPT 23µM
O=C(CCNC(=O)c1ccccc1Cl)NCC1COc2ccccc2O1 (centres undefined)	none
C[C@H](CO)N1C[C@H](C)[C@H](CN(C)Cc2ccccc2)Oc2ncc(Br)cc2C1=O	none
O=C(NCN1CCN(c2ccccc2)CC1)c1cnccn1	none
CC1=NN(c2nc(-c3ccc(C)cc3)cs2)C(=O)C1N=Nc1cccc(O)c1 (centres undefined)	DT40 TDP1 CPT inconclusive, DT40 TDP1 no CPT 16µM
CCSc1ncc(Cl)c(C(=O)Nc2ccc(S(=O)(=O)N3CCCCC3)cc2)n1	DT40 TDP1 CPT 21µM, TGFb inhibitor inconclusive, DT40 TDP1 no CPT 12µM (no result: HT1080-NT tox, HT1080 IDH1KD tx)
COC(=O)CCCC1=CC2=C(c3ccccc3)C(=O)C(C)(OC(=O)C3CCCC3)C(=O)C2=CN1Cc1ccc(OC)cc1 (centres undefined)	DT40 TDP1 CPT 23µM, DT40 TDP1 no CPT inconclusive
O=C(O)c1cccc(Nc2ncnc3scc(-c4ccccc4)c23)c1	DT40 TDP1 CPT inconclusive, DT40 TDP1 no CPT inconclusive (no result: HT1080-NT tox, HT1080 IDH1KD tx)
CN(C)Cc1cc(C(C)(C)c2ccccc2)ccc1O	DT40 TDP1 CPT 23µM, DT40 TDP1 no CPT inconclusive
COc1ccc([C@H]2CC(=O)C=C(c3cc(OC)ccc3OC)C2)cc1	HT1080-NT tox inconclusive, DT40 TDP1 CPT 13µM, TGFb inhibitor inconclusive, DT40 TDP1 no CPT 14.6µM, HT1080 IDH1KD tx inconclusive
CCCCC1=CC2=CC(=O)C(C)(OC(=O)CC)C(=O)C2=CN1c1ccccc1 (centres undefined)	DT40 TDP1 CPT inconclusive, DT40 TDP1 no CPT 16µM
COc1cccc(CNS(=O)(=O)c2ccc3c(c2)N(C)CCO3)c1	DT40 TDP1 CPT inconclusive
Cc1cccc(N2CCN(S(=O)(=O)c3cc(C(=O)Nc4ccc(Oc5ccccc5)cc4)ccc3F)CC2)c1C	DT40 TDP1 CPT 5.2µM, DT40 TDP1 no CPT inconclusive (no result: HT1080-NT tox, HT1080 IDH1KD tx)
Cc1cccc(C(O)C(O)c2cccc(C)n2)n1 (centres undefined)	none
COc1ccc(CC(=O)NCc2ccccc2)cc1S(=O)(=O)N1CCOCC1	none
Cn1c(CSCc2ccc(Cl)c(Cl)c2)n[nH]c1=S	DT40 TDP1 CPT inconclusive, DT40 TDP1 no CPT 23µM
CCOc1ccc(S(=O)(=O)N2CCC(C(=O)NCC3CCCO3)CC2)cc1Cl (centres undefined)	none
CCOc1ccc(-c2cc3cc(OC)c(OC)cc3c(C)n2)cc1	DT40 TDP1 no CPT inconclusive
CN(C(=O)c1cccc(NC(=O)Cc2ccc([N+](=O)[O-])cc2)c1)C1CCCCC1	DT40 TDP1 CPT 21µM, TGFb inhibitor inconclusive, DT40 TDP1 no CPT 15µM
COc1ccc(N2C(=O)CC(N3CCN(S(=O)(=O)c4cc(C)ccc4C)CC3)C2=O)cc1 (centres undefined)	none
